Measurements from ChEMBL document CHEMBL3988442, “University of Dundee, Small-Polar-MMV Screening Library” (2021).
About 440 (0.52%) of roughly 85,000 compounds showed an effect of 50% or more. Only a selection was taken, and strong results are over-represented in it overall.

Test: In vitro enzyme assay to detect hydrolysis of chlorophenol red-beta-D-[…] directly proportional to the number of Toxoplasma stably expressing beta-galactosidase
Type: functional, organism-based, Toxoplasma gondii
Set-up: scale not given: in the data most compounds retested in dose-response had high values

SMILES	Percent Effect (50 µM) [%]	Percent Effect (10 µM) [%]
CCc1ccc(CN2CCCn3c(nc(Cn4ccnc4)cc3=O)C2)o1.O=C(O)C(F)(F)F.O=C(O)C(F)(F)F		1.534
CN1C(=O)c2cccn2CC1CNC(=O)c1ccco1 (configuration not stated)	46.69	
NC(=O)CN(CCCO)Cc1ccccc1	-1.308	
CC(C)OCc1nc(C(C)N)no1 (configuration not stated)	-1.581	
CNS(=O)(=O)c1c[nH]cn1	-8.669	
NC1CN(S(=O)(=O)c2ccc3c(c2)OCCO3)C1	61.03	
CN1CCc2[nH]nc(C(=O)N3CCC4(CCCO4)CC3)c2C1		1.903
Cc1ccccc1NC(=O)CCN1CCN(C)CC1	-26.18	
CCN1CC(C(=O)Nc2ccc(Br)cn2)CC1=O (configuration not stated)	-17.13	
CCCc1ccc(C(=O)N[C@@H]2CCOC[C@H]2O)cc1	64	
Cc1oc(-c2ccoc2)nc1CN1CCCCC1CCc1ccccc1 (configuration not stated)		-14.19
O[C@@H]1CCC[C@H]1n1cccn1	27.87	
O=C(NCCOCCO)c1cn2ccsc2n1	19.68	
CC(CCN)CCO (configuration not stated)	29.53	
Cc1n[nH]c(C)c1C(NC(N)=O)c1ccccc1 (configuration not stated)	2.289	
CCOC(=O)C(O)c1cc(Br)c2c(c1)OCO2 (configuration not stated)	60.1	
CN(C)CC(=O)NC(C)(C(N)=O)c1cccc(Cl)c1 (configuration not stated)	2.258	
CC1CCCN(C(=O)c2cc(O)nc3ccccc23)C1 (configuration not stated)	6.15	
CN(CC1CCOC1)C(=O)c1cc(F)ccc1F (configuration not stated)	12.99	
CC(C)(C(=O)N1CC[C@@H](O)C1)c1ccccc1	-3.951	
COC(=O)Cc1cccc(NC(=O)CC2CC2)n1	2.915	
COc1ccc(CN(C)C(=O)C2CC2)cc1F	5.333	
Cc1ccsc1CN(C)C(=O)C(CN)c1ccccc1 (configuration not stated)	-6.582	
O=C1NCCN(C(=O)c2ccc(Br)o2)C1c1cccs1 (configuration not stated)	99.65	
CN(C)CC1CNCCO1 (configuration not stated)	-14.23	

SMILES	Percent Effect (50 µM) [%]	Percent Effect (10 µM) [%]
Cc1nc([C@H]2CCCN2)cs1	52.58	
CCN(C)C(=O)CNc1ccccc1S(=O)(=O)CC	-2.619	
NCc1nc(-c2ccccn2)no1	-15.18	
COc1cc(Cl)ccc1CN	12.35	
NC(=O)CCN1C(=O)CCC1=O	1.954	
CCNC(=O)c1cc2ccccc2n1C	-19.31	
COCCNC(=O)c1nnn(Cc2ccccc2)c1OC		38.59
CC(OCCCNC(=O)c1cccnc1O)c1ccccc1 (configuration not stated)		39.02
O=C(NCc1nc(C2CC2)no1)Nc1nncs1	96.18	
O=S(=O)(CCN1CCC(CO)CC1)c1ccccc1	-26.81	
CC(C)c1cc(NC(=O)c2ccc(NC3CC3)nc2)[nH]n1		3.917
Clc1ccccc1-c1cc(CNc2ncnc3c2CCNCC3)no1		22.17
Cc1cc(C(=O)NCc2ccc(CO)cc2)cc(C)n1	4.895	
Cc1cc(NC(=O)c2ccc(F)cc2)[nH]n1	-8.221	
CC(CO)CNC(=O)c1cnc(OC(C)C)c(Cl)c1 (configuration not stated)	9.037	
Cc1ncc(CNCC(C)O)c2cc(C(=O)c3ccc(Br)cc3)oc12.Cl (configuration not stated)		12.01
O=C(NCCNc1ncccn1)C1CC(=O)N(Cc2ccccn2)C1 (configuration not stated)		66.32
CC(=O)N1CCCCCC1C1CCNCC1 (configuration not stated)	-20.88	
CC(=O)c1c[nH]c(C(=O)NCc2cccnc2)c1	0.2894	
CCNC(=O)CN1CCCC(c2nccn2CC)C1 (configuration not stated)	95.83	
COc1ccc(F)c(F)c1C(=O)N1CCC(CN)C1 (configuration not stated)	-13.62	
CN1CCC(CNC(=O)CCc2cccs2)C1 (configuration not stated)	-16.97	
N#Cc1ccc(S(=O)(=O)N2CCCO2)c(Cl)c1	6.897	
CC1CCCCN1C(=O)NCCNC(=O)c1ccn[nH]1 (configuration not stated)	-2.19	
CC(=O)Nc1ncc(S(=O)(=O)Nc2ccc(F)cc2)s1		2.51

SMILES	Percent Effect (50 µM) [%]	Percent Effect (10 µM) [%]
c1cc(-c2nnc3sc(CCN4CCCC4)nn23)ccn1		-1.928
NCCN1CCC(C(N)=O)CC1	44.2	
CCCc1nc(N2CCC(C)CC2)c2c(n1)c(C)nn2CC		25.59
CC(C)S(=O)(=O)N1CCN(C(=O)c2cnn(C)c2Cl)CC1		63.23
CC(NC(=O)c1ccc(Cl)cc1)c1nnc(SCC(=O)O)n1C (configuration not stated)		78.32
CN(CCOCCO)CCOc1ccc(F)cc1	15.3	
CCCn1ncc(-c2ccnc(N[C@@H]3C[C@@H]4CC[C@H]3C4)n2)c1C		55.29
Cc1[nH]c2ccccc2c1-c1ccnc(NCCN2CCCCC2)n1		28.85
COc1c(CNCCCNS(C)(=O)=O)c(C)nn1C	-17.44	
CCN1CCCC1CNC(=O)CN(C)S(C)(=O)=O (configuration not stated)	-8.865	
CNc1ncc2c(n1)CN(CCc1ccc(Cl)cc1)C2=O		-35.33
Cc1[nH]/c(=N\C(=O)c2csc(NC3CC3)n2)sc1C		-0.3064
O=C(c1ccccc1-n1cccn1)N1CCSCC1	5.631	
CNC(=O)CS(=O)(=O)Cc1cc(=O)n(C)c(=O)n1C	9.101	
CCC(C#N)NC(=O)c1cnc(OC(C)C)c(Cl)c1 (configuration not stated)	77.34	
OC1(Cc2ccccn2)CCNCC1	-0.4203	
CCCNC(=O)C1CCCN1 (configuration not stated)	2.398	
CC(=O)NC1CCNC1 (configuration not stated)	26.97	
N#CCCNC(=O)CN1CCCC1	96.45	
CCOC(=O)c1sc(O)nc1C	-0.2183	
CNc1oc(-c2ccc(S(=O)(=O)N(C)C)o2)nc1C#N		44.93
NCC1CCCN(c2ncccn2)C1 (configuration not stated)	3.495	
CCN(Cc1ccncc1)c1cc(C2CCCNC2)nc(C)n1 (configuration not stated)		14.41
CC(Cc1ccco1)NS(=O)(=O)N1CCCCCC1 (configuration not stated)		-1.07
Cc1cc(S(=O)(=O)N[C@@H]2CCOC[C@H]2O)n(C)n1	15.92	

SMILES	Percent Effect (50 µM) [%]	Percent Effect (10 µM) [%]
CCCOC(C)C(=O)NCCc1noc(CO)n1 (configuration not stated)	-15.52	
CC1(C)CCCN(C(=O)CCS(C)(=O)=O)CC1	-2.783	
Cc1c(S(=O)(=O)Nc2cccc(F)c2)cnn1C	-8.725	
Cc1ccc(F)cc1C(=O)NC1CCCNC1 (configuration not stated)	83.09	
O=C(CCCc1cn[nH]c1)N1CCS(=O)(=O)CC1	-1.399	
CCS(=O)(=O)Nc1ccccc1F	6.561	
CCOCC(=O)N(Cc1ccc(O)c(OC)c1)C1CC1	-4.406	
CCC1(CN)OCCc2ccccc21 (configuration not stated)	4.501	
CC1CCN(C(=O)Cn2cncc(Br)c2=O)CC1	8.773	
O=C(CN1CCNCC1)NCCSc1ccc(Cl)cc1	4.461	
Cn1nccc1CCC(=O)NCC[C@@H]1CCCN1	2.008	
Cc1ccc(C(CCNCCCN(C)C)C2CCOC(C)(C)C2)cc1.O=C(O)C(=O)O (configuration not stated)		86.28
CC(C)NC(=O)NCCn1cnc(C2CCCC2)cc1=O		7.593
Cc1nc(-n2nc(C3CC3)cc2NC(=O)C(C)C)[nH]c(=O)c1C		79.17
Cc1cc(C(=O)NCc2ccco2)nn1C		56.09
CC(C)(C)OC(=O)CNC1CCOCC1	-4.673	
CCN1C[C@H]2CCN(C(C)=O)CC[C@H]2S1(=O)=O		-1.674
C=C(C)CNC(C(=O)N1CCOCC1)C(C)C (configuration not stated)	-2.491	
OCC1COCCN(Cc2ccc(C(F)(F)F)nc2)C1 (configuration not stated)	17.84	
CSCCCN1CCN(C(=O)c2ccc[nH]2)CC1	-8.697	
Cc1cccc(C(=O)Nc2c(C(=O)N(C)C)nn(C)c2C)c1		18.52
CN(C)S(=O)(=O)c1ccc(-c2nc(C#N)c(NC3CCCCC3)o2)o1		3.806
NC(=O)c1cccc(CN2CCc3c(ncn3C3CC3)C2)c1		83.44
CCCC(=O)N1CCN(C(=O)NCC)CC1	54.38	
COc1ccc(F)c(-c2cc(NCCO)nc(N)n2)c1		0.663

SMILES	Percent Effect (50 µM) [%]	Percent Effect (10 µM) [%]
CN(C)CCCNCC1CCOC(C)(C)C1 (configuration not stated)		15.27
CN(C)C(=O)C1OCCc2ccccc21 (configuration not stated)	-9.561	
CC(C)(C)c1cn2c(n1)C(CNCc1cnn3ccccc13)CCC2 (configuration not stated)		84.08
CC1CCCN(Cn2nccc2-c2cccnc2)C1 (configuration not stated)	7.827	
CN(C)Cc1nnc(-c2ccccc2)o1	4.493	
CCC(C)C(=O)Nc1ccc(C(=O)N2CCCC2)cc1 (configuration not stated)	-4.343	
CCN(CC)c1nc(C)cc(C(=O)Nc2cnn(CC)c2)n1		-30.04
CC(NC(=O)c1ccoc1)C(=O)Nc1nccs1 (configuration not stated)	-8.907	
OC1(CNCCCn2cc(Cl)cn2)CCCNC1 (configuration not stated)	-11.83	
CCC(C)NC(=O)NC1CCN(c2ccccn2)CC1 (configuration not stated)	-18.28	
Cc1[nH]ncc1C(=O)NCCCSCC(C)C	11.62	
CN(C)c1ncc2c(n1)CCCC2NC(=O)C1CC1 (configuration not stated)		7.926
Cc1nc(N2CCN(C(=O)C3CCCC3)CC2)c2c(n1)c(C)nn2C		-37.24
OCC1(Cc2ccccc2F)CCCNC1 (configuration not stated)	2.008	
Cc1n[nH]/c(=N\C(=O)c2csc(NC3CC3)n2)s1	37.81	
CC(C(N)=O)N(C)CCCOc1ccccc1 (configuration not stated)	9.989	
CCN(CC)S(=O)(=O)c1cc2c3c(c1)c(C)cc(=O)n3CCC2		17.21
COc1ccc(CS(=O)(=O)CC(=O)NCC2CC2)cc1F		4.977
CSCC(CCO)NC(=O)Nc1cccc(F)c1 (configuration not stated)	-3.551	
Cc1cc(CN(C)C(=O)c2cnn(C)c2C)no1	-0.6579	
CC1Sc2ccc(C(=O)N(C)C)cc2NC1=O (configuration not stated)	-6.489	
Cc1nscc1C(=O)OCCC(=O)NC(C)C	-12.79	
